A short description of test [1]: High-throughput drug toxicity screening in the BPDCN cell line Gen2.2 (AID 1224824; call rule not given here;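 further: cells exposed to compounds for 48 h before reading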). As to conditions: Gen2.2 BPDCN cells; at 45.8 µM (top of the series) unless noted. In short, it runs like this: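 Gen2.2 cells, 500 per well in phenol red-free RPMI with 10% FBS, exposed to compounds 48 h at 37 C, 5% CO2; viability by CellTiter-Glo luminescence. Percent activity scaled to DMSO (100%) and 9.2 uM bortezomib final (0%).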

Test [2] can be described thus: High-throughput drug toxicity screening in the BPDCN cell line Cal-1 (AID 1224825; call rule not given here). As to conditions: Cal-1 BPDCN cell viability, qHTS; at 45.8 µM (top of the series) unless noted. An outline of the steps:
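Cal-1 cells, 500 per well in phenol-red-free RPMI with 10% FBS, exposed to compounds for 48 hours at 37C, 5% CO2. Viability read by CellTiter-Glo luminescence; percent activity normalized to DMSO (100%) and 9.2 uM bortezomib final (0%).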
For orientation: Quantitative high-throughput screening tests each substance at several concentrations.

The nature of test [3]: qHTS assay for measurement of the activity of small molecule inhibitors on Zika virus induced Caspase-3 activity in human iPSC derived neural progenitor cells (hNPCs) (AID 1224857). Further: nearly all actives have a fitted effect of over 65% in size. Further: potency means the concentration at half of the fitted maximal effect. In short, it runs like this: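 Zika virus (2 FFU/cell) infection of human iPSC-derived NPCs, 6 h, following 1 h compound preincubation. Read-out: Caspase-Glo 3/7 luminescence.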
Test [4] is described as follows: qHTS assay for measurement of the activity of small molecule inhibitors on Zika virus induced Caspase-3 activity in human astrocytoma cells (AID 1224859). Further: potency means the concentration at half of the fitted maximal effect. In short, it runs like this:
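Caspase activation in ZIKV-infected SNB-19 cells (2 FFU/cell, 6 h) measured by Caspase-Glo 3/7 luminescence after 30 min RT; compound pre-incubated 1 h; normalised to uninfected and infected controls.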

Test [5] can be described thus: qHTS Screen of the MIPE 4.0 Collection Against Ewings Sarcoma (RDES) (AID 1259252). Further: nearly all actives have a fitted effect of over 35% in size. Further: potency means the concentration at half of the fitted maximal effect. An outline of the steps: (§1)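 Dose series incubated 48 h with cells in RPMI plus 5% FBS, glutamine and penicillin/streptomycin; cell viability then quantified via CellTiter-Glo.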
A short description of test [6]: qHTS Screen of the MIPE 4.0 Collection Against Ewings Sarcoma (TC71) (AID 1259253). Further: nearly all actives have a fitted effect of over 40% in size. Further: potency means the concentration at half of the fitted maximal effect. An outline of the steps:
as §1

Test [7] in a line: qHTS Screen of the MIPE 4.0 Collection Against Ewings Sarcoma (EW8) (AID 1259255). Further: nearly all actives have a fitted effect of over 35% in size. Further: potency means the concentration at half of the fitted maximal effect.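 On viability: 100% = DMSO-treated cells and 0% = medium-only wells without cells.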 An outline of the steps:
as §1

Test [8] is described as follows: qHTS Screen of the MIPE 4.0 Collection Against Ewings Sarcoma (TC32) (AID 1259256). Further: nearly all actives have a fitted effect of over 45% in size. Further: potency means the concentration at half of the fitted maximal effect. An outline of the steps: as §1
The nature of test [9]: qHTS assay to identify small molecule inhibitors of chordoma cells - UCH-1 (AID 1259355). Further: on the % scale 0 is the no-effect control and ±100 the full control effect; nearly all actives have a fitted effect of over 55% in size. In short, it runs like this:
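Cells (800/well) were seeded and left overnight at 37 C, 5% CO2, then treated with drugs at 15 concentrations plus a combination mix of auranofin, camptothecin, doxorubicin, rubitecan and topotecan. Viability after 48hr was read by CellTiter-Glo luminescence.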

The nature of test [10]: P-glycoprotein substrates identified in KB-3-1 adenocarcinoma cell line, qHTS therapeutic library screen (AID 1346986). Further: nearly all actives have a fitted effect of over 60% in size.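 Further: potency means the concentration at half of the fitted maximal effect; potency is for cytotoxicity meaning loss of cell viability.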 In short, it runs like this:
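Compounds were tested in dose-response against KB-3-1 and KB-8-5-11 cells at 37 degree C for 72 h, and viability was measured by luminescence. AC50 values came from curve fitting with class-based activity calls.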

Test [11] is described as follows: P-glycoprotein substrates identified in KB-8-5-11 adenocarcinoma cell line, qHTS therapeutic library screen (AID 1346987). Further: nearly all actives have a fitted effect of over 65% in size. Further: potency means the concentration at half of the fitted maximal effect. An outline of the steps: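 KB-8-5-11: colchicine-selected sub-line of KB-3-1 over-expressing P-gp; assay medium lacked colchicine. 72 h drug exposure at 37 degree C, CellTiter-Glo.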
Test [12] can be described thus: Natriuretic polypeptide receptor (hNpr1) antagonism - Pilot counterscreen GloSensor control cell line (AID 1347045; calls by dose curve; further: on the % scale 0 is the no-effect control and ±100 the full control effect). An outline of the steps:
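HEK293 cells carrying the GloSensor cGMP sensor (GIP/pGS-40F) were loaded with 2% GloSensor reagent for 2 h, exposed to compounds for 30 min, and then stimulated with 50 uM sodium nitroprusside for 20 min at room temperature.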

A short description of test [13]: Identifying Small Molecule Inhibitors of Pancreatic Cancer Stem Cells (SN12C, Adherent) (AID 1259358).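 Further: cell survival measured after 48 h of compound exposure.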 Further: potency means the concentration at half of the fitted maximal effect. In short, it runs like this: (§2)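 Endpoint: ATP-based luminescence, 48 h drug exposure. Bortezomib at 9.2 uM final as full-kill control; DMSO vehicle as negative control; activity normalized between vehicle and cell-free wells.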
A short description of test [14]: Identifying Small Molecule Inhibitors of Pancreatic Cancer Stem Cells (Panc1, Spheroid) (AID 1259359).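 Further: potency means the concentration at half of the fitted maximal effect; compound exposure lasted 48 h before reading.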 An outline of the steps: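 After a 4 h attachment period, compounds were pinned into wells and cultures held 48 h under standard incubator conditions. Viability was then measured as CellTiter-Glo luminescence following 10 min at room temperature.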
Test [15] is described as follows: Identifying Small Molecule Inhibitors of Pancreatic Cancer Stem Cells (SN12C, Spheroid) (AID 1259360). Further: potency means the concentration at half of the fitted maximal effect.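 On viability (% of control): 100% = DMSO-treated cells and 0% = wells without cells.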 As to conditions: Potency: SN12C spheroid viability. An outline of the steps: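 Pre-formed 14-day tumor spheroids or adherent cells dosed and incubated 48 h, 37C, 5% CO2. Viability assessed by CellTiter-Glo.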
Test [16] is described as follows: Identifying Small Molecule Inhibitors of Pancreatic Cancer Stem Cells (A278, Adherent) (AID 1259361).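 Further: viability read after 48 h compound exposure; nearly all actives have a fitted effect of over 35% in size.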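 On viability (% of control): 100% = DMSO-treated cells and 0% = cell-free media-only wells.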 An outline of the steps:
as §2

Test [17] in a line: qHTS assay to identify small molecule inhibitors of chordoma cells - UCH-2 (AID 1259356). Further: on the % scale 0 is the no-effect control and ±100 the full control effect.
The nature of test [18]: Identifying Small Molecule Inhibitors of Pancreatic Cancer Stem Cells (Panc1, Adherent) (AID 1259362).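 Further: compound exposure lasted 48 h before the viability read; plate controls were DMSO-treated cells for no effect and cell-free media wells for full effect.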 As to conditions: Potency: viability. In short, it runs like this: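 Luminescent ATP readout (CellTiter-Glo) quantifies surviving cells after a 48 h drug incubation. Normalization uses DMSO wells as no inhibition and media-only wells as full inhibition; bortezomib served as positive control.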

“And” between values parts separate entries of the source, which are not always exact repeats. Equal values may be shown once. Results filed as inconclusive are left out. The source made the active and inactive calls. Unless noted, the call rests on the fitted dose curve; in most records, active means well fitted curve in the direction sought with a large enough effect; inconclusive means small, poorly fitted or top-dose-only effect, or another doubt; inactive means no such curve, though single readings can be large; an effect the other way counts as inactive or inconclusive.

With `CNC[C@H](O)c1cccc(O)c1`, the cell viability, % of control (lower = more cytotoxic) in test [1] is 196%. In test [2], the viability (% of control) was determined as 133%. Moreover, the Potency result in [3], in test [4], in test [5], in [6], in test [7] and in test [8] was “inactive” each time. Moreover, the Potency entry in [9], in test [10] and in test [11] was “inactive” in each case. Moreover, the result in [12] was inactive.

Consider `CCOc1cc(N2CCC(O)CC2)ccc1Nc1ncc2c(n1)N(C)c1ccccc1C(=O)N2C`, for which the cell viability, % of control (lower = more cytotoxic) in test [1] stood at 6.39%. The viability (% of control) in test [2] came to 2.19%. The Potency result in test [3] and in test [4] was “inactive” throughout. In addition, the Potency in [5] is 20.9 µM (active); in [6] it was 16.6 µM (active); in [7] it was 23.5 µM (active); in [8], 16.6 µM (active); in [10], 8.2 µM (active); in [11] it was 18.4 µM (active).

`CC(C)(C)OC(=O)CN(Cc1ccc(Cl)cc1)Cc1ccc([N+](=O)[O-])s1`: the cell viability, % of control (lower = more cytotoxic) in [1] came to 18.4%. Further, the viability (% of control) in test [2] amounted to 30.5%. In addition, the Potency in [3] was 10.5 µM (active); in test [6], 2.35 µM (active); in [13], 4.69 µM (active); in test [14] it was 7.43 µM (active). In addition, the Potency entry in test [4], in test [5] and in test [15] was “inactive” throughout.

In the case of `CC(=O)Oc1ccccc1C(=O)O`, the cell viability, % of control (lower = more cytotoxic) in test [1] came out at 125%. Also, the viability (% of control) in [2] was found to be 135%. Also, the Potency entry in test [3], in [4], in test [9] and in [11] was “inactive” each time. The Potency is 8.33 µM (active) in [5], 18.7 µM (active) in test [6], 20.9 µM (active) in test [7] and 11.8 µM (active) in test [8]. Further, the result in test [12] was inactive.

In the case of `Nc1nc2c(ncn2COCCO)c(=O)[nH]1`, the cell viability, % of control (lower = more cytotoxic) in [1] stood at 126%. The viability (% of control) in test [2] worked out at 34.4%. Further, the Potency result in [3], in [4], in [5], in test [6], in [7] and in [8] was “inactive” each time. Besides, in test [9], the Potency entry was “inactive”. Moreover, the compound was called inactive in test [12].

In the case of `CC1(C)SCCN(S(=O)(=O)c2ccc(OCC#CCO)cc2)[C@@H]1C(=O)NO`, the cell viability, % of control (lower = more cytotoxic) in [1] came out at 80%. In addition, the viability (% of control) in [2] came to 102%. The Potency entry in [3], in test [4], in test [5], in test [7], in test [8] and in test [13] was “inactive” throughout. Further, the Potency entry in test [15], in test [10] and in test [11] was “inactive” each time. In addition, the Potency in [6] is 13.2 µM (active). In addition, in test [16], the IC50 (viability decrease) entry is “inactive”.

On to `S=C(NCc1ccc2c(c1)OCO2)N1CCN(c2ncnc3c2oc2ccccc23)CC1`, for which the cell viability, % of control (lower = more cytotoxic) in test [1] is 387% [at 92.2 µM]. The viability (% of control) in [2] was found to be 56.7% [at 92.2 µM]. The Potency entry in test [3] and in test [4] was “inactive” throughout. The Potency in test [5] is 1.91 µM (active); in test [7], 4.81 µM (active); in test [8] it was 12.1 µM (active); in test [13], 13.2 µM (active); in test [14] it was 7.43 µM (active); in [15], 14.8 µM (active). In test [16], the IC50 (viability decrease) was 4.18 µM (active).

With `O=NN(CCCl)C(=O)NCCCl`, the cell viability, % of control (lower = more cytotoxic) in test [1] is 114%. In addition, in test [2], the viability (% of control) was determined as 103%. For the same compound, the Potency result in [3], in test [4], in test [5], in [6], in [7] and in test [8] was “inactive” each time. For the same compound, the Potency entry in test [9] and in test [11] was “inactive” in each case. In addition, in test [12], the result was inactive.

On to `NS(=O)(=O)c1cc2c(cc1Cl)NC=NS2(=O)=O`, for which, in [1], the cell viability, % of control (lower = more cytotoxic) came out at 71.6%. For the same compound, the viability (% of control) in test [2] was determined as 26.7%. The Potency entry in test [3], in [4], in test [5], in test [7], in test [8] and in test [9] was “inactive” in each case. Besides, the Potency result in test [10] and in test [11] was “inactive” each time. Also, in test [17], the compound was called inactive.

For the compound `O=C(O)[C@@H](c1ccc(OCc2ccc3ccccc3n2)cc1)C1CCCC1`, in test [1], the cell viability, % of control (lower = more cytotoxic) was determined as 125%. Further, the viability (% of control) in test [2] was 73.2%. For the same compound, the Potency in test [3] was 16.6 µM (active); in [4], 13.2 µM (active). The Potency entry in test [5], in test [6], in [7], in test [8], in test [13] and in test [15] was “inactive” each time. Besides, in test [11], the Potency result is “inactive”.

For `CCCCCCCc1ccc(CCc2cccc(O)c2C(=O)O)cc1`, the cell viability, % of control (lower = more cytotoxic) in test [1] came to 161%. For the same compound, in [2], the viability (% of control) amounted to 66.1%. Further, the Potency entry in test [3], in test [4], in test [13] and in test [18] was “inactive” each time. Moreover, the Potency was 18.7 µM (active) in [5] and 16.6 µM (active) in [6].

For the compound `c1ccc([C@H]2CN3CCSC3=N2)cc1`, the cell viability, % of control (lower = more cytotoxic) in test [1] was 200%. The viability (% of control) in test [2] came to 116%. For the same compound, the Potency result in test [3], in test [4], in test [5], in test [6], in [7] and in [8] was “inactive” throughout. Also, the Potency result in test [9] and in test [11] was “inactive” in each case. The call in [12] was inactive.

As for `Oc1cccc(-c2nc(N3CCOCC3)c3oc4ncccc4c3n2)c1`, in test [1], the cell viability, % of control (lower = more cytotoxic) turned out to be 8.19% [at 92.2 µM]. In addition, the viability (% of control) in test [2] is 17.8% [at 92.2 µM]. The Potency entry in [3] and in [4] was “inactive” each time. Also, the Potency was 0.96 µM (active) in test [5]; 0.152 µM (active) in test [6]; 0.429 µM (active) in test [7]; 0.0762 µM (active) in [8]; 0.0743 µM (active) in test [13]; 0.58 µM (active) in [10]. Also, the Potency in test [11] is 108 nM (active) and 517 nM (active). Further, the IC50 (viability decrease) in [16] is 0.105 µM (active).
